# Assay results as given in PubChem BioAssay (NCI).
# About 83,000 compounds went through this panel and 20% of them were active in at least one assay; those are over-represented in the sample as a whole.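 The test compound was applied at a single concentration to cells in 96-well plates for 48 hours, and percent growth was recorded.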 A number with no mark means an inactive call. Active and inactive are the calls of the source. Rule for the calls: active = growth percent below 10; inactive = the rest.
# What was measured:
# Test in all cases: NCI-60 one-dose screen, 48 h (100 = growth as untreated, 0 = no growth, -100 = all killed)
# Settings in all cases: 10 µM unless noted
# DU-145 prostate = system: DU-145 prostate
# K-562 leukemia = system: K-562 leukemia
# MALME-3M melanoma = system: MALME-3M melanoma
# MDA-MB-231 breast = system: MDA-MB-231 breast
# SF-268 CNS = system: SF-268 CNS
# SF-295 CNS = system: SF-295 CNS
# SF-539 CNS = system: SF-539 CNS
# UACC-257 melanoma = system: UACC-257 melanoma
# M14 melanoma = system: M14 melanoma
# HCT-15 colon = system: HCT-15 colon
# HT29 colon = system: HT29 colon
# SNB-75 CNS = system: SNB-75 CNS
# SNB-19 CNS = system: SNB-19 CNS
# U251 CNS = system: U251 CNS
# PC-3 prostate = system: PC-3 prostate
# SK-MEL-5 melanoma = system: SK-MEL-5 melanoma
# UACC-62 melanoma = system: UACC-62 melanoma
# LOX IMVI melanoma = system: LOX IMVI melanoma
# SK-MEL-28 melanoma = system: SK-MEL-28 melanoma
Compound,growth (DU-145 prostate),growth (K-562 leukemia),growth (MALME-3M melanoma),growth (MDA-MB-231 breast),growth (SF-268 CNS),growth (SF-295 CNS),growth (SF-539 CNS),growth (UACC-257 melanoma),growth (M14 melanoma),growth (HCT-15 colon),growth (HT29 colon),growth (SNB-75 CNS),growth (SNB-19 CNS),growth (U251 CNS),growth (PC-3 prostate),growth (SK-MEL-5 melanoma),growth (UACC-62 melanoma),growth (LOX IMVI melanoma),growth (SK-MEL-28 melanoma)
O=C(N/N=C/c1cccnc1)c1ccccc1Nc1cccc(C(F)(F)F)c1,91.1%,41.5%,65%,118%,76.6%,64.7%,96.7%,75.3%,73%,71.7%,91.7%,83%,84.8%,92.1%,88.8%,74.3%,102%,78.6%,85.5%
COc1cnccc1-c1nc2ccc3[nH]ncc3c2c2c1CCCC2,62.7%,42.2%,73.8%,68.2%,61.3%,60.5%,35.7%,87.5%,46.3%,46.1%,51.8%,24.1%,85.3%,83.9%,68.2%,54.1%,38.1%,31.7%,58.6%
CC(=O)Nc1ccc(S(=O)(=O)NC2CCCCC2)cc1,113%,100%,98.1%,97.3%,104%,96.4%,103%,95.8%,101%,95.9%,95.4%,86.3%,96.2%,91%,94.6%,98.2%,91.4%,95.8%,98.3%
COc1cc(C2CC(c3cccc(Nc4ccncc4)c3)=NN2C(C)=O)cc(OC)c1OC (centres undefined),107%,34.7%,80%,92.8%,94.4%,94.9%,89.1%,91.5%,100%,98%,78.5%,67.4%,93%,91.5%,84.2%,89.9%,93.9%,85.3%,96.6%
O=C(Nc1cccc(Cl)c1)Oc1c(Br)c(Br)c(Br)c(Br)c1Br,105%,78.5%,90.7%,103%,91.4%,79.2%,98.1%,69.4%,90.9%,98.2%,91.8%,90%,101%,91.9%,59.5%,75.2%,82.1%,88.6%,93.1%
COc1ccc(NC(=O)c2sc3nc(C)c(C(=O)CCc4cccc(OC)c4)cc3c2N)cc1,71.7%,20%,62.5%,85.8%,80.2%,15.7%,72%,89%,70.1%,46.7%,67.4%,65.7%,73.5%,78.3%,79.5%,61.9%,63.7%,75.4%,83%
CC(C)(C)OC(=O)N1C/C(=C\c2ccoc2)C(=O)/C(=C/c2ccoc2)C1,109%,29.3%,92.6%,109%,89.5%,103%,106%,95.9%,94.2%,99.6%,98%,77%,96.5%,88.2%,89.5%,99.8%,88.3%,90.7%,102%
CC[C@@]12C=CCN3CC[C@]4(c5cc(NC(=O)COc6cc(OCC(=O)Nc7cc8c(cc7OC)N(C)[C@H]7[C@@](O)(C(=O)OC)[C@H](OC(C)=O)[C@]9(CC)C=CCN%10CC[C@]87[C@@H]%109)cc7oc(-c8ccccc8)cc(=O)c67)c(OC)cc5N(C)[C@@H]4[C@](O)(C(=O)OC)[C@H]1OC(C)=O)[C@H]32,30.3%,45.6%,111%,4.69% (active),-1.19% (active),71.3%,89.3%,103%,50.4%,34.7%,1.38% (active),82.5%,58.5%,-3.12% (active),23%,103%,93.8%,7.97% (active),112%
COc1ccc(Cn2nc(-c3cc(OC)c(OC)c(OC)c3)c3c2CCc2cnoc2-3)cc1OC,76.1%,18.9%,78%,52.7%,68%,47.6%,37.7%,75.8%,61.7%,53.1%,22%,37.8%,65.4%,62.1%,65%,38.7%,–,47%,64.9%
COc1c(Cl)cc(Cl)c2ccc(C=C3C(=O)NC(=S)NC3=O)nc12,115%,102%,106%,113%,99.8%,102%,101%,102%,-56.2% (active),103%,109%,95%,99.2%,105%,105%,101%,105%,101%,103%
CC1CCN(C(=O)OCc2nc3nc(Cl)nc(N4CCOCC4)c3[nH]2)CC1,-76.7% (active),-16.7% (active),-78.9% (active),-60.1% (active),-81.6% (active),88.3%,-47.1% (active),-89.7% (active),-50.9% (active),-12.2% (active),-66.8% (active),14.8%,60.3%,-89.2% (active),-59.2% (active),-27.3% (active),-94.1% (active),-86.4% (active),-86.4% (active)
COC(=O)Nc1ccc(NC(=O)OC)cc1,110%,103%,105%,120%,103%,99.7%,106%,66.3%,83.7%,108%,98.4%,80%,103%,99.1%,77.7%,99.1%,103%,99%,116%
COc1ccc2c(c1)OC1=C(C(=O)OC1)C2c1cc(OC)c(OC)c(OC)c1 (centres undefined),6.88% (active),14.1%,61.1%,42.7%,32%,8.32% (active),0.966% (active),39.6%,10.2%,19%,6.93% (active),41.1%,33.8%,21.6%,28.1%,16.1%,42.3%,50.8%,53.5%
CCNC(=O)c1[nH]cc(-c2ccc(OC)cc2)c1-c1cc(OC)c(OC)c(OC)c1,69.3%,12.1%,35.4%,74.5%,58.8%,30.3%,29.1%,81.3%,51.4%,35.7%,14.7%,-6.81% (active),55.2%,55.5%,28.8%,–,–,44.5%,56.7%
FC(F)(F)c1cccc(Oc2ccc(Nc3ncnc4ccc(OCCCN5CCOCC5)cc34)cc2Cl)c1,43%,1.77% (active),-4.17% (active),22.4%,55.6%,25.7%,60.8%,40.1%,-36% (active),-40.4% (active),5% (active),75.2%,61.1%,40.3%,49.1%,59.2%,–,-36% (active),21.3%
Clc1nc(Cl)c2ncn(CCOCCn3cnc4c(Cl)nc(Cl)nc43)c2n1,-99.1% (active),-62.9% (active),-73.2% (active),-89.9% (active),-83.3% (active),-91.9% (active),-89.9% (active),-89.7% (active),-84.9% (active),-78.7% (active),-60.5% (active),-92.3% (active),-89.3% (active),-72.3% (active),-93.4% (active),–,-95.9% (active),-83.2% (active),-95.7% (active)
